# In PubChem BioAssay (Tox21):
# Records with an inconclusive call do not appear. Active and inactive are the calls of the source. The call rests on the fitted dose curve; in most records, active means well fitted cell-killing curve with a large enough effect in the repeat runs; inconclusive means weak or mixed curves, or effect the other way; inactive means flat fitted curve, though single readings scatter.
# Test: qHTS assay to identify small molecule agonists of the constitutive androstane receptor (CAR) signaling pathway - cell viability counter screen (AID 1224836); further: nearly all actives have a fitted effect of over 45% in size
# Details: HepG2-CYP2B6-hCAR viability, CellTiter-Fluor, 23 h, PK11195 added to every well; series mostly up to 92.4 µM; viability change, negative = cytotoxic: at the top concentration
# Source text: U.S. Tox21 Program National Center for Advancing Translational Sciences [NCATS] NIH Chemical Genomics Center [NCGC] U.S. Environmental Protection Agency [EPA] National Institutes of Environmental Health Sciences [NIEHS] National Toxicology Program [NTP] U.S. Food and Drug Administration [FDA] Tox21 Assay Overview: The constitutive androstane receptor (CAR) is a nuclear receptor which regulates multiple drug metabolizing enzymes (DMEs) and transporters. Activating CAR will generally increase the transcription and subsequent translation of CYP2B6 and CYP3A4. These two DMEs represent about 50% of the drug metabolizing potential in the body. […] Recently, there have also been studies performed indicating CARs role in energy metabolism and cancer therapy. Therefore, inducing CARs activity could have a potential effect on diabetes and cancer. Identifying environmental toxins and compounds which modulate CAR, through the use of the Tox21 10K compound collection, will be an important step in determining the toxicity and potential therapeutic effects these factors will have on the human body. To differentiate true CAR agonists from cytotoxic substances, the assay is multiplexed with a cell viability assay.
# Tox21 Assay Protocol Summary: A double-stable (hCAR and CYP2B6-2.2kb) transfected cell line, derived from human hepatoma (HepG2) cells, was utilized for the duration of the quantitative high-throughput screens. The HepG2-CYP2B6-hCAR cells were dispensed at 2500 cells/4 uL/well in 1536-well white solid bottom plates using a Multidrop Combi. After the assay plates were incubated at 37 C/5% CO2 for 4 hrs, 23 nL of compounds at 15 concentrations (from 5-48 columns) or positive control (from 1 to 4 columns) were transferred to the assay plates using a Pintool station. One uL of PK11195 (final concentration = 0.75 uM) was added, using a Flying Reagent Dispenser, inside each well. After a 23 hr incubation period at 37 C/5% CO2, 1 uL of CellTiter-Fluor reagent was added into each well of the assay plates using a Flying Reagent Dispenser. The fluorescence intensity in the plates was then measured using a ViewLux plate reader.
# On the % scale 0 is the no-effect control and ±100 the full control effect.
row,SMILES,"viability change, negative = cytotoxic"
1,CC(=O)[O][Al],3.89% (inactive)
2,CC(CC=O)c1ccccc1 (stereo not given),-0.516% (inactive)
3,COc1cc2nc(N3CCN(C(=O)C4COc5ccccc5O4)CC3)nc(N)c2cc1OC (stereo not given),-18.6% [at 42.5 µM] (inactive)
4,CC(C)Nc1ccc(NC(C)C)c2c1C(=O)c1ccccc1C2=O,-20.9% [at 42.5 µM] (inactive)
5,OC[C@H]1O[C@@H](OCCc2ccc(O)cc2)[C@H](O)[C@@H](O)[C@@H]1O,-11.3% [at 42.5 µM] (inactive)
6,CCCCC(CC)COC(=O)CCCCCCCCC(=O)OCC(CC)CCCC (stereo not given),0.266% (inactive)
7,C[C@H](CCC(=O)O)[C@H]1CC[C@H]2[C@@H]3CC[C@@H]4C[C@H](O)CC[C@]4(C)[C@H]3C[C@H](O)[C@]12C,-16.9% (inactive)
8,NCC(=O)CCC(=O)O,-1.47% [at 42.5 µM] (inactive)
9,NCc1ccccc1Sc1ccccc1CO,-5.8% [at 42.5 µM] (inactive)
10,CCCCO,6.25% (inactive)
11,NS(=O)(=O)c1ccc(N2CCCCS2(=O)=O)cc1,6.37% [at 42.5 µM] (inactive)
12,O=C(O)CC(=O)C(=O)O,0.0512% (inactive)
13,C[C@@H](c1ncncc1F)C(O)(Cn1cncn1)c1ccc(F)cc1F (stereo not given in full),4.25% [at 42.5 µM] (inactive)
14,CC/C=C\CCOC(=O)CC,2.35% (inactive)
15,CCCCCCCCCCCCCCCCOS(=O)(=O)O,-7.51% [at 42.5 µM] (inactive)
16,O=C1CCCCCCCCCCCC(=O)OCCO1,0.49% (inactive)
17,CCCCC1=NC2(CCCC2)C(=O)N1Cc1ccc(-c2ccccc2-c2nn[nH]n2)cc1,-10.1% [at 42.5 µM] (inactive)
18,O=C(CS)Nc1ccccc1,2.66% [at 42.5 µM] (inactive)
19,Brc1c2ccccc2cc2ccccc12,8.17% (inactive)
20,Cc1ccccc1S(=O)(=O)O,4.74% (inactive)

row,SMILES,"viability change, negative = cytotoxic"
1,COc1cc(C(=O)OCCCN2CCCN(CCCOC(=O)c3cc(OC)c(OC)c(OC)c3)CC2)cc(OC)c1OC,-1.89% [at 42.5 µM] (inactive)
2,COC(C)(C)CCO,0.0132% (inactive)
3,NCCCN1CCOCC1,2.17% (inactive)
4,C[N+]1(CC2COC(c3ccccc3)(C3CCCCC3)O2)CCCCC1 (stereo not given),-1.46% [at 42.5 µM] (inactive)
5,O=[N+]([O-])c1ccc2[nH]ncc2c1,-1.86% (inactive)
6,Cc1c(N)cccc1[N+](=O)[O-],-1.67% (inactive)
7,CCOCC(O)COc1ccc(NC(=O)CC[S+](C)C)cc1 (stereo not given),-2.63% [at 42.5 µM] (inactive)
8,O=C(Nc1ccc(S(=O)(=O)N2CCOCC2)cc1)c1cc(Cl)ccc1NS(=O)(=O)c1ccc(Cl)s1,-13.4% [at 42.5 µM] (inactive)
9,CC1=CCCC(C)(C)C12CCC(C)O2 (stereo not given),-9.13% (inactive)
10,O=C(O)c1ccc(S(=O)(=O)O)cc1C(=O)O,-3.21% (inactive)
11,O=C(O)C1(C(=O)Nc2ccc(Cl)cc2Cl)CC1,1.77% (inactive)
12,O=C1C(O)=C(O)C(=O)C(O)=C1O,-9.54% [at 42.5 µM] (inactive)
13,CC(=O)[O][Al][O]C(C)=O,3.53% (inactive)
14,CCOC(=O)C1=C[C@]2(CC)CCCN3CCc4c(n1c1ccccc41)[C@@H]32,-0.381% [at 42.5 µM] (inactive)
15,O=C(Cl)c1cc(C(=O)Cl)cc(C(=O)Cl)c1,12.2% (inactive)
16,ClCCOCCOCCCl,1.44% (inactive)
17,CCN(CC)CCNC(=O)c1cc(Br)c(N)cc1OC,3.62% [at 42.5 µM] (inactive)
18,NC(=O)C(c1ccccc1)(c1ccccc1)[C@@H]1CCN(CCc2ccc3c(c2)CCO3)C1,-22.7% [at 42.5 µM] (inactive)
19,CCc1c(C(=O)NN2CCCCC2)nn(-c2ccc(Cl)cc2Cl)c1-c1ccc(Br)cc1,-18.9% (inactive)
20,Cc1ccc(C(C)OC(=O)C2(C)CCC(C(=O)O)C2(C)C)cc1 (stereo not given),1.89% [at 42.5 µM] (inactive)
